Reference: the supplement of paper PMC10338343
± gives the standard deviation.

test system: MILI (PIWIL2) piRISC loaded with piRNA #1 (26 nt); assay: pre-steady-state target cleavage rate (min^-1); guide: piRNA #1 5'p-UGAGGUAGUAGGUUGUAUAGUAUCCA; MIWI and MILI are mouse PIWI proteins and EfPiwi is from a freshwater sponge; tags in brackets are library labels; higher = faster piRNA-guided slicing of the target; settings: auxiliary factor: 500 nM mouse GTSF1
How it was run: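 Reactions were run for 0–8 or 0–960 min at 33 °C in HEPES–potassium acetate buffer, combining 1 nM active affinity-purified piRISC with one synthetic guide, […] transcribed, DNA-blocked target RNA library and, in some cases, 500 nM GTSF1 partner protein. Sequencing of uncleaved targets followed, with normalisation to depth and to weakly complementary targets. Three trials were pooled, k3 was capped at 0.0001 min^-1, and the pre-steady-state cleavage rate was taken from a burst-and-steady-state fit.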
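Note: 1 nM active piRISC with 0.1 nM target library at 33 °C single turnover.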

Sequence | pre-steady-state target cleavage rate
GGAGACGUUACUAAACAACCUACUACCUCA | 0.153 ± 0.012
GGAGACCUUACUAUACAAGGUACUACCUCA | 0.0785 ± 0.0094
GGAGACCUAUGAUAUGUUCCUACGUACCUCA | < 0.0001
GGAGACCUUUCUAUACAACCUACUACGUCA | 0.0394 ± 0.0068
GGAGACCUUACUAUACAUCCUACAACCUCA | 0.214 ± 0.019
GGAGUGGAAACUAUUCAACCUACUACCUCA | 0.192 ± 0.017
GGAGACCUAACUGUACAACCUACUACCUCA | 0.0814 ± 0.024
GGAGACCUAUCUAUACAACCUACUUGCUCA | 0.109 ± 0.023
GGAGACCUAUGAUAACAAGCUACUACCACA | 0.0117 ± 0.0047
GGAGAGGAUUCUAUACAACCUACUAGCUCA | 0.0566 ± 0.01
GGAGACCUAUGUAUUCAACCUACAACCUCA | 0.0352 ± 0.0064
GGAGACCUAUGAAUUACAACCUACUACCUCA | 0.00427 ± 0.0021
GGAGACCUAUGAUUACAAGCUUCUACCUCA | 0.00347 ± 0.0023
GGAGAGGAUACUAUACUUGCUACUACCUCA | 0.0407 ± 0.0049
GGAGACCUUACUAUACAAGCUACUACGUCA | 0.203 ± 0.029
GGAGACCUAUGUAUACUACCUACUACCUCA | 0.0517 ± 0.008
